Data published in PubChem BioAssay (Tox21).
Activity calls are given as the source filed them. Where a call stands in place of a potency, no number is given. Calls follow the shape of the dose curve; as a rule, active = well fitted activation curve with a large enough effect in the repeat runs; inconclusive = weak or mixed curves; inactive = flat fitted curve, though single readings scatter.

molecular target: KiSS-1 receptor (Homo sapiens) (UniProt Q969F8); test: Human kisspeptin (KISS1R) small molecule agonists, calcium flux assay in KISS1R-HEK293 cells (AID 1920064); settings: KISS1R-HEK293, calcium flux fluorescence, agonist; series mostly up to 76.8 µM
Summary of the method: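 After overnight (18 h) culture at 37 C/5% CO2, human KISS1R-HEK293 cells received calcium dye for 1 h, then test compound; emission at 540 nm (excitation 480 nm) was tracked for 3 min.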

Chain of KiSS-1 receptor (Homo sapiens) (Q969F8 whole entry, looked up): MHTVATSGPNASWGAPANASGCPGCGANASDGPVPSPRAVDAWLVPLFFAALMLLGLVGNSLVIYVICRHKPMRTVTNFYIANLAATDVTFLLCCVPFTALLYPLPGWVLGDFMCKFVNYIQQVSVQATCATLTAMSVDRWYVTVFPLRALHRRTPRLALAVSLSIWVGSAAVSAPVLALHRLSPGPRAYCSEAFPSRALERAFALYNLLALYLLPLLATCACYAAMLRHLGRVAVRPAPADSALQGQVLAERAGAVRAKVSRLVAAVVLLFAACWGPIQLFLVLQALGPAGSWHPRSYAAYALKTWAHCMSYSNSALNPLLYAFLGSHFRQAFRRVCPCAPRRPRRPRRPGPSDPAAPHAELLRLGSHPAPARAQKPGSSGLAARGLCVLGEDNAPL

Row | SMILES | Potency
1 | CCC(C)OC(=O)c1ccc(O)cc1 (stereo not given) | inactive
2 | O=c1n(CC2CO2)c(=O)n(CC2CO2)c(=O)n1CC1CO1 (stereo not given) | inactive
3 | COc1ccc2c(c1)c(CC(=O)O)c(C)n2C(=O)c1ccc(Cl)cc1 | inactive
4 | Oc1c(Cl)cc(Cl)c(Cl)c1Cc1c(O)c(Cl)cc(Cl)c1Cl | inactive
5 | NC(=O)c1ncn([C@@H]2O[C@H](CO)[C@@H](O)[C@H]2O)n1 | inactive
6 | CC(=O)OCC(=O)[C@@]12N=C(C)O[C@@H]1C[C@H]1[C@@H]3CCC4=CC(=O)C=C[C@]4(C)[C@H]3[C@@H](O)C[C@@]12C | inactive
7 | CCCCC(CC)COC(=O)C(C#N)=C(c1ccccc1)c1ccccc1 (stereo not given) | inactive
8 | OC1CCCCC1 | inactive
9 | Cc1cc(=O)[nH]c(=S)[nH]1 | inactive
10 | O=c1c(O)c(-c2ccc(O)cc2)oc2cc(O)cc(O)c12 | inactive
11 | COCCOCCOC | inactive
12 | C=C(C)C(=O)OCCCCCC | inactive
13 | C=C(C)C1CC=C(C)C(OC(C)=O)C1 (stereo not given) | inactive
14 | Nc1ncn([C@@H]2O[C@H](CO)[C@@H](O)[C@H]2O)c(=O)n1 | inactive
15 | C=C1C2CCC(C2)C1(C)C (stereo not given) | inactive
16 | COCc1c(C(C)C)nc(C(C)C)c(/C=C/[C@@H](O)C[C@@H](O)CC(=O)O)c1-c1ccc(F)cc1 | inactive
17 | CC(=O)Nc1ccc(C(=O)CCl)cc1 | inactive
18 | C=CC(C)(CCC=C(C)C)OC(C)=O (stereo not given) | inactive
19 | C[C@]12C[C@H](O)[C@H]3[C@@H](CCC4=CC(=O)CC[C@@]43C)[C@@H]1CC[C@@H]2C(=O)CO | inactive
20 | CCCCCCCC(=O)OC | inactive

Row | SMILES | Potency
21 | O=C(Cl)c1c(Cl)c(Cl)c(C(=O)Cl)c(Cl)c1Cl | inactive
22 | OC(Cn1cncn1)(Cn1cncn1)c1ccc(F)cc1F | inactive
23 | COC(=O)CCCCC(=O)OC | inactive
24 | C[C@]12CC[C@@H]3c4ccc(O)cc4CC[C@H]3[C@@H]1CC[C@H]2O | inactive
25 | CCCN(CCC)C(=O)SCC | inactive
26 | C=C(C#N)C(=O)OCC | inactive
27 | C[Si]1(C)O[Si](C)(C)O[Si](C)(C)O[Si](C)(C)O1 | inactive
28 | CC(=O)Nc1nnc(S(N)(=O)=O)s1 | inactive
29 | O=[Se](O)O | inactive
30 | CCCCCCCCCCC(CO)CCCCCCCC (stereo not given) | inactive
31 | C#C[C@]1(O)CC[C@H]2[C@@H]3CCC4=Cc5oncc5C[C@]4(C)[C@H]3CC[C@@]21C | inactive
32 | COC(C)COC(C)COC(C)CO (stereo not given) | inactive
33 | Brc1ccc(Oc2ccc(Br)cc2)cc1 | inactive
34 | O=C1CCCCCCCCCCCN1 | inactive
35 | O=C(c1ccc(O)cc1)c1ccc(O)cc1O | inactive
36 | CCCC(O)C(CC)CO (stereo not given) | inactive
37 | CC(=O)Oc1ccc(C(c2ccc(OC(C)=O)cc2)c2ccccn2)cc1 | inactive
38 | CC1COC(=O)O1 (stereo not given) | inactive
39 | CC(=O)O[C@]1(C(C)=O)CC[C@H]2[C@@H]3C=C(Cl)C4=CC(=O)CC[C@]4(C)[C@H]3CC[C@@]21C | inactive
40 | O=C(CC(C(=O)OC1CCCCC1)S(=O)(=O)O)OC1CCCCC1 (stereo not given) | inactive
